# According to PubChem BioAssay AID488890 (Southern Research Specialized Biocontainment Screening …, 2010):
# Hit rate of the full screen: of about 320,000 compounds, about 1,300 (0.41%) were called active. Inconclusive results (about 3%) are left out. How the calls were made is not given here. Not all results are given here. Measured potencies and affinities stand elsewhere.
# Assay: growth inhibition of non-replicating M. tuberculosis (AID 488890);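 further: plate controls were DMSO cells for no effect and high antibiotic wells for full effect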
# Details: Mycobacterium tuberculosis non-replicating, at 25 µM, stronger effect = higher value
row,Structure (SMILES),inhibition
1,CC(NC(=O)CCSCCC(=O)NC(C)c1ccccc1)c1ccccc1 (configuration not stated),21.4%
2,Cc1cc(C(=O)N2CCN(c3ccc(F)cc3)CC2)on1,53.3%
3,COc1ccc(C2=NS(=O)(=O)N(C)C(C(=O)Nc3ccc(OC)c(OC)c3)=C2)cc1,17.6%
4,NC(=O)CC(NC(=O)c1ccc(Br)cc1)c1ccc(NC2CCCCCC2)c([N+](=O)[O-])c1 (configuration not stated),7.44%
5,CC1(C)CC(=O)c2cc(C(=O)O)c(=O)n(-c3ccccc3)c2C1,15.2%
6,CC1(C)CC(=O)c2cc(C(=O)Nn3cnnc3)c(=O)n(-c3ccccc3)c2C1,9%
7,COc1ccccc1CCC(=O)OCC(=O)NCc1ccc(OC)c(OC)c1,-1.1%
8,COc1ccccc1C1NC(=O)CCC1[N+](=O)[O-] (configuration not stated),3.51%
9,CCOc1ccc(Nc2ccc3nonc3c2[N+](=O)[O-])cc1,-4.04%
10,O=C(O)c1cccc(Nc2ccc([N+](=O)[O-])c3nonc23)c1,16.5%
11,O=[N+]([O-])c1c(Nc2ccccc2O)ccc2nonc12,61.7%
12,O=C(O)c1ccccc1Nc1ccc([N+](=O)[O-])c2nonc12,8.28%
13,NS(=O)(=O)c1ccc(Nc2ccc([N+](=O)[O-])c3nonc23)cc1,66.5%
14,O=C(O)c1ccc(Nc2ccc([N+](=O)[O-])c3nonc23)cc1,25.2%
15,COc1ccccc1N1C(=S)N=C(Nc2c(C)cccc2C)C12CCCC2,15.9%
16,CC(C)(C)NC(=O)C1CCCN(S(=O)(=O)c2ccc(-n3cnnn3)cc2)C1 (configuration not stated),17%
17,COC(=O)CNC(=O)CSc1nnc2cc(C)c3ccccc3n12,-0.34%
18,CC(/C=C/C1[C@H](C)C[C@H](O[C@@H]2O[C@H](CO)[C@@H](O)[C@H](O)[C@H]2O)CC1(C)C)O[C@H]1O[C@H](CO)[C@@H](O)[C@H](O)[C@H]1O (some centres not stated),-10.5%
19,Cc1ccc2c(-c3ccc([N+](=O)[O-])cc3)cc(=O)[nH]c2c1,-4.88%
20,Cc1ccc2nc(NCc3ccco3)c(C=NCc3ccco3)c(=O)n2c1,0.74%
21,Cc1cccn2c(=O)c(C=Nc3ccccc3)c(NCc3ccco3)nc12,56.2%
22,O=C(CN1CCN(S(=O)(=O)c2ccccc2)CC1)NC(=O)NCc1ccco1,1.38%
23,O=C(O)c1ccccc1NCc1ccncc1,4.81%

row,Structure (SMILES),inhibition
1,C[C@]12CCC(=O)C=C1CCC1C2CC[C@@]2(C)C1CC[C@]2(C)O (some centres not stated),11.1%
2,O=Cc1ccc(-c2ccc(C(=O)O)cc2)o1,-8.13%
3,CCOC(=O)c1cc(-c2ccc(/C=N\n3cnnc3)o2)ccc1Cl,10%
4,CCCCOC(=O)c1cc(-c2ccc(/C=N/n3cnnc3)o2)ccc1Cl,75.6%
5,CCCCOC(=O)c1ccc(-c2ccc(/C=N/NC(=S)NCC)o2)cc1,73.2%
6,CC(=O)C1=C(O)C(=O)N(CCC(=O)O)C1c1cccc(F)c1 (configuration not stated),-0.65%
7,O=C(NNc1c2ccccc2nc2ccccc12)c1ccc(O)cc1,42%
8,CCCC(=O)NNc1c2ccccc2nc2ccccc12,74.5%
9,CCOc1ccc(S(=O)(=O)Nc2ccc(C(=O)NCCCN3CCOCC3)cc2)cc1,-11.7%
10,CCC(C)C(NC(=O)C1CCC(C)CC1)C(=O)NCc1ccco1 (configuration not stated),-7.14%
11,C/C(=N/NC(=O)CNC(=O)c1ccccn1)c1ccc([N+](=O)[O-])cc1,-2.72%
12,C/C(=N\NC(=O)C(c1ccccc1)c1ccccc1)c1ccccn1,78.2%
13,O=S(=O)(c1ccc2nc(-c3ccccc3)[nH]c2c1)N1CCN(c2ccc(Cl)cc2)CC1,-14.5%
14,COc1ccc(/C(C)=N/Nc2ccccc2Cl)c(O)c1,9.47%
15,C/C(=N\Nc1ncc(Cl)cc1Cl)c1ccc(OC(F)F)cc1,66.3%
16,COc1ccc([N+](=O)[O-])cc1NC(=O)c1cn(-c2ccc(Cl)cc2)c(=O)c2ccccc12,-16.7%
17,N#CC1=C(N)Oc2nc[nH]c(=O)c2C1c1cccs1 (configuration not stated),-24.7%
18,Cc1cc(C)n2nc(N)c(N=Nc3cccc(Cl)c3)c2n1,79.2%
19,Cc1cc(C)n2nc(N)c(N=Nc3ccc(Cl)cc3)c2n1,74.1%
20,Cc1ccc(CC2S/C(=N/c3ccccn3)NC2=O)cc1 (configuration not stated),21.2%
21,O=C1N/C(=N/c2ccccn2)SC1Cc1ccccc1 (configuration not stated),61.6%
22,Cn1ccnc1SCC(=O)Nc1cccc(O)c1,1.05%
23,CC/C(=N/Nc1ccccc1Cl)c1cnnc(-c2ccccc2)n1,5.04%

row,Structure (SMILES),inhibition
1,COCCNC(=O)Cn1cc(C(=O)c2ccccc2F)c2ccccc21,6.99%
2,CCC(NC(=O)c1cc(COc2cncc(Cl)c2)on1)c1ccc(C)cc1 (configuration not stated),61.6%
3,CCC(NC(=O)c1cc(COc2cncc(Cl)c2)on1)c1ccncc1 (configuration not stated),21.9%
4,COCCCN1C(=O)C(=O)/C(=C(/O)c2ccc(OC(C)C)cc2)C1c1ccc(O)c(OC)c1 (configuration not stated),-2.98%
5,CCc1cc2cccc(C)c2nc1SCC(=O)NNC(=O)c1ccco1,-10.6%
6,C=CCn1c(O)c(C(C)=Nc2ccc(C(=O)O)cc2)c(=O)[nH]c1=O,6.37%
7,C=CCn1c(O)c(C(C)=Nc2ccc(NC(C)=O)cc2)c(=O)[nH]c1=O,-9.1%
8,O=S(=O)(Nc1ccc(Cl)c(Cl)c1)N1CCOCC1,-2.78%
9,O=C(Nc1ccc(Cl)c(Cl)c1)C1=Cc2ccccc2OC1,58%
10,COc1ccc(S(=O)(=O)N2CCCCCC2)cc1NC(=O)CN1C(=O)CNC1=O,13.3%
11,CCNC(=O)C(=O)NCC(c1cccs1)S(=O)(=O)c1ccc(C)cc1 (configuration not stated),2.12%
12,CN(C)c1cc[n+](CC(=O)Nc2ccc(Cl)cc2)cc1,9.15%
13,O=C(O)c1ccccc1-c1nc2cc(Cl)ccc2c(=O)n1O,-1.37%
14,O=c1c2cc(Br)ccc2nc(-c2ccccc2)n1O,78.6%
15,COc1ccccc1-c1nc2cc(Cl)ccc2c(=O)n1O,9.28%
16,CCc1nc2ccc(Br)cc2c(=O)n1-c1ccccc1C(F)(F)F,26.9%
17,O=C(OCn1nnc2ccccc2c1=O)c1ccc(S(=O)(=O)N2CCOCC2)cc1,33.4%
18,Cc1nn(-c2ccccc2)c(C)c1NC(=O)COC(=O)c1ccccc1OC(F)F,9.15%
19,COc1ccc(NC(=O)C(c2ccccc2)c2ccccc2)c(OC)c1,-2.93%
20,Nc1nc2nc(SCC(=O)N3CCCc4ccccc43)[nH]c2c(=O)[nH]1,0.84%
21,CN(C)CCn1c2c(c(SCC(=O)Nc3ccc4c(c3)OCCO4)nc1=O)CCC2,-16.4%
22,O=C(COC(=O)c1cc([N+](=O)[O-])ccc1Cl)NC1CCCC1,73.8%
23,Cc1ccc(C(=O)OCC(=O)NC2CCCCC2)o1,36.7%

row,Structure (SMILES),inhibition
1,Nc1c(Cl)cc(Cl)cc1C(=O)OCC(=O)N1CCOCC1,17.1%
2,O=C(OCCN1C(=O)c2ccccc2C1=O)c1ccco1,15.3%
3,O=C(COC(=O)c1ccc(Br)cc1)NC1CCCC1,46.5%
4,O=C(CNC(=O)c1ccc(Br)o1)NC1CCCCCC1,-0.81%
5,O=C(OCCCN1C(=O)c2ccccc2C1=O)c1ccco1,10.6%
6,CC1CCN(C(=O)COC(=O)c2cc(Cl)cc(Cl)c2N)CC1,78.5%
7,CCc1ccc(CNC(=O)CN2C(=O)COc3ccccc32)cc1,14.8%
8,COc1ccc(S(=O)(=O)N2CCCC2CNC(=O)C(=O)NCc2ccc3c(c2)OCO3)cc1 (configuration not stated),10.3%
9,COC(=O)CCC(=O)OC1(C)C(=O)C=C2C=C(C3CC3)N(C3CCCC3)C=C2C1=O (configuration not stated),21.8%
10,NC1=NC(=O)/C(=C/c2ccc(-c3ccc(S(N)(=O)=O)cc3)o2)S1,-4.9%
11,Cc1ccc2c(C(=O)CN3CCN(C(=O)c4ccco4)CC3)c(C)[nH]c2c1,14%
12,O=C(NC1CCCCC1)C(c1cccnc1)N(C(=O)c1ccc(Cl)nc1)C1CCCCC1 (configuration not stated),20.7%
13,O=C(NC(=S)Nc1ccc2[nH]c(=O)[nH]c2c1)c1ccccc1[N+](=O)[O-],-4.02%
14,CCNC(=O)CSc1nnc(-c2ccccc2)n1-c1ccc(OCC)cc1,12%
15,O=C1CSC(=Nc2cccc([N+](=O)[O-])c2)N1,17.5%
16,O=C(OCC(=O)N1CCCC1)c1cc([N+](=O)[O-])ccc1Cl,67.6%
17,O=C(OCC(=O)N1CCCC1)c1cccc(Br)c1,67.8%
18,O=C(COC(=O)c1ccc(Br)o1)NCCNC(=O)COC(=O)c1ccc(Br)o1,0.38%
19,O=C(COC(=O)c1ccc([N+](=O)[O-])o1)NCCCc1ccccc1,73.4%
20,Nc1cccc(CP(=O)(c2ccccc2)c2ccccc2)c1,1.01%
21,COc1cc(NC(=O)c2ccccc2-n2cnnn2)cc(OC)c1,10.3%
22,COc1ccc(C2C(C(C)=O)=C(O)C(=O)N2c2ccc(Br)cc2)cc1 (configuration not stated),29.9%
23,COC(=O)CSc1nnc(-c2ccncc2)o1,-0.32%

row,Structure (SMILES),inhibition
1,COC(=O)c1ccc(CSc2nnc(-c3ccncc3)n2Cc2ccccc2)o1,12.6%
2,Cc1ccc(OCC(=O)OC(C)C(=O)NC2CCCCC2C)cc1C (configuration not stated),65.7%
3,Cc1c(C(=O)NCc2ccccc2CN2CCCC2)oc2ccc(F)cc12,42%
4,Cc1nc(C)c(C(=O)Nc2ccccc2)s1,-13.4%
5,COc1ccc(OC)c(NC(=O)c2nc3ccccc3s2)c1,-0.73%
6,O=C(NCc1ccccc1)c1nc2ccccc2s1,79.5%
7,O=C(NCc1ccco1)c1cccnc1-c1nc2ccccc2s1,27.7%
8,COc1ccc(NC(=O)Nc2nc3ccccc3s2)cc1,-4.36%
9,Cc1nc(Cl)sc1C(=O)Nc1ccccc1,-6.17%
10,CN(C(=O)COC(=O)CSc1cc(Cl)ccc1Cl)c1c(N)n(Cc2ccccc2)c(=O)[nH]c1=O,7.95%
11,COc1ccc(CC2C(=O)OC(C)(C)OC2=O)c(Cl)c1OC,-14.3%
12,CCCC1=C(C(=O)OCC)C(c2cccnc2)n2nc(C)nc2N1 (configuration not stated),-11.9%
13,COCCn1c(=O)c2c(nc3n2CC(C)CN3CCc2ccccc2)n(C)c1=O (configuration not stated),22.9%
14,Cc1[nH]c(=O)[nH]c(=O)c1S(=O)(=O)N1CCN(c2ccccc2F)CC1,-5.44%
15,COc1ccc(OC)c(C(=O)c2oc3ccccc3c2NC(C)=O)c1,-5.83%
16,CCOC(=O)c1sc(=S)n(-c2ccc3c(c2)OCO3)c1N,1.96%
17,N/C(=N\OC(=O)c1ccccc1Cl)c1cccc([N+](=O)[O-])c1,66.7%
18,N/C(=N\OC(=O)c1ccc(Cl)cc1)c1ccccn1,28.3%
19,N/C(=N\OC(=O)c1ccc(Cl)cc1)c1ccc(Cl)cc1,69.9%
20,N/C(=N\OC(=O)c1ccccc1Cl)c1ccccn1,-3.97%
